Data: PubChem BioAssay AID1347404 (Pan Lab, Icahn School of Medicine at Mount Sinai, 2020)
Hit rate of the full screen: of about 140,000 compounds, about 860 (0.61%) were called active. Rule as the data show it: active = inhibition above about 25%; inactive = the rest. This excerpt belongs to a sample that is enriched for actives.

These molecules were tested against E3 ubiquitin-protein ligase RBX1 (Homo sapiens) + Cullin-1 (Homo sapiens) (UniProt P62877+Q13616) (assay: inhibitors of human ROC1-CUL1 ubiquitin ligase activity (AID 1347404)). Details: in vitro K48 di-Ub FRET, acceptor:donor ratio, 45 min; at 10 µM; stronger effect = higher value.
Sequence of E3 ubiquitin-protein ligase RBX1 (Homo sapiens) + Cullin-1 (Homo sapiens) (P62877 whole entry, looked up): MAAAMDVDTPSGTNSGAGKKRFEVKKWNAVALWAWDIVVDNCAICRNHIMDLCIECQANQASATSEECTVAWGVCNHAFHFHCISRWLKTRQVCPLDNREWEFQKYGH
Sequence of E3 ubiquitin-protein ligase RBX1 (Homo sapiens) + Cullin-1 (Homo sapiens) (Q13616 whole entry, looked up): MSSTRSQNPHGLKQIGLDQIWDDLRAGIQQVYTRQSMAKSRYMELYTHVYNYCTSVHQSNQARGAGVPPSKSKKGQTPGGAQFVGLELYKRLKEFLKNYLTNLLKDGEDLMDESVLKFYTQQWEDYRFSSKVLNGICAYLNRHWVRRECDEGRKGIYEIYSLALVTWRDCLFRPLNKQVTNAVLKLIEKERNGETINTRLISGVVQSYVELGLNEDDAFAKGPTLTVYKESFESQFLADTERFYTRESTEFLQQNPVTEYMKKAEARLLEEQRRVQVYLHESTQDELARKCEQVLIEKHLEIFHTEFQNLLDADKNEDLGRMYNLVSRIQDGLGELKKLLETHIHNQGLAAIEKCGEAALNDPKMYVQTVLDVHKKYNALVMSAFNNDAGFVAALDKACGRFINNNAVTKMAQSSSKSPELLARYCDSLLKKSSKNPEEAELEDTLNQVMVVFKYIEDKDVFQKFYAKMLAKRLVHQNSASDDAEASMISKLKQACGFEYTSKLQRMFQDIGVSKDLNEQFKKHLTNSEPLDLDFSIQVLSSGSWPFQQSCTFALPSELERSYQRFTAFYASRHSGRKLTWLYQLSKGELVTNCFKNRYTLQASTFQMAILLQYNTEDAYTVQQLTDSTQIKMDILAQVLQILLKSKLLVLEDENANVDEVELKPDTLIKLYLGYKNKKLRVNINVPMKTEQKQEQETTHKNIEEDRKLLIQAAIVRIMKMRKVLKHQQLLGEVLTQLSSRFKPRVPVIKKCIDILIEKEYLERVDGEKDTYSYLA
`COc1cc(/C=C(/C)[N+](=O)[O-])c2c(c1Br)CCCO2` was tested, and the inhibition was -18% (inactive).
`CCOc1ccc(-n2c(Sc3c(N)c4c5c(sc4[nH]c3=O)CCC5)nnc2-c2nn(C)c(C)c2Cl)cc1` was tested, and the inhibition was -4.22% (inactive).
In the case of `COc1cccc(C(=O)NC2(C(F)(F)F)C(=O)N=C3C2C(=O)NC(=O)N3c2ccc(C)cc2)c1` (stereo unspecified), the inhibition was -7.22% (inactive).
In the case of `C=CCn1c(SCC(=O)c2ccccc2)nc2ccccc2c1=O`, the inhibition was 2.49% (inactive).
For `Nc1c(C(=O)Nc2ccc(F)c(Cl)c2)sc2nc(-c3ccc(F)cc3)ccc12`, the inhibition was -0.694% (inactive).
For `CN(C)CCOCCOC(c1ccccc1)c1ccccc1C(F)(F)F` (stereo unspecified), the inhibition was 0.845% (inactive).
`Cc1cc(OC(C)C(=O)N2CCN(c3ccccc3)CC2)cc(C)c1Cl` (stereo unspecified) was tested, and the inhibition was 12.3% (inactive).
In the case of `C=C(C)COc1ccc(NC(C)=O)cc1`, the inhibition was -3.18% (inactive).
In the case of `Cc1ccc(OC(=O)c2ccc(Br)cc2Br)c(C)c1`, the inhibition was 5.25% (inactive).
With `Cc1cc(C(=O)O)ccc1NCc1ccccc1` the inhibition was 15.3% (inactive).
With `COCCN(C)C(=O)c1cc(NC(=O)c2ccccc2)cc2ncn(C3CCCC3)c12` the inhibition was 12.6% (inactive).
In the case of `CCCN1C(=O)/C(=C\c2cn(CC(=O)O)c3ccccc23)C(=O)N(c2ccccc2)C1=S`, the inhibition was 48.9% (active).
With `Cc1ccc(C2=NN3C(=N)/C(=C/c4ccco4)C(=O)N=C3S2)cc1` the inhibition was 34.8% (active).
In the case of `CCCC(=O)NC(=S)Nc1ccccc1Sc1ncnc2scc(-c3ccccc3)c12`, the inhibition was 3.87% (inactive).
For `Clc1ccccc1CSc1nncn2c1cc1occc12`, the inhibition was 6.61% (inactive).
For `Cc1noc(C)c1C(=O)Nc1ccc(C(F)(F)F)cc1`, the inhibition was 1.67% (inactive).
With `Cc1cc(O)c(C(=O)C2=CSc3nnc(-c4ccccc4)n3N=C2)cc1Cl` the inhibition was 2.34% (inactive).
`COc1ccc(C(Nc2cc(C)ccn2)c2ccc3cccnc3c2O)c(OC)c1OC` (stereo unspecified) was tested, and the inhibition was 2.02% (inactive).
With `Nc1nc2c(ncn2S(=O)(=O)c2ccc(C(=O)O)cc2)c(=O)[nH]1` the inhibition was 7.51% (inactive).
With `COc1cc(C(=O)N/N=C(/C)c2cccnc2)cc(OC)c1OC` the inhibition was -15.1% (inactive).
In the case of `CC(C(=O)O)N1C(=O)/C(=C/c2ccc(N(C)C)cc2)SC1=S` (stereo unspecified), the inhibition was 52.9% (active).
For `CC(C)C1=NN2C(=N)/C(=C/c3cccc(OCc4ccc(F)cc4)c3)C(=O)N=C2S1`, the inhibition was -4.78% (inactive).
With `COc1cccc(CC2(CO)CCN(C(=O)c3cnn(C(C)C)c3)CC2)c1` the inhibition was 4.94% (inactive).
`COC(=O)C1=C(C)O[C@]23CCC[C@]12CC(=O)C3` was tested, and the inhibition was 2.4% (inactive).
For `Cc1noc(C)c1C(=O)CCCCCCCCCCCCCCC(=O)O`, the inhibition was -8.93% (inactive).
In the case of `Clc1ccccc1CSc1nnc(-c2ccco2)c(-c2ccco2)n1`, the inhibition was 101% (active).
For `O=C(O)c1ccc2c(c1)[C@@H]1C=CC[C@@H]1[C@H](c1ccc3c4c(cccc14)CC3)N2`, the inhibition was 99.3% (active).
For `COc1ccc(/C=C/C(=O)c2cc3ccccc3oc2=O)c(OC)c1`, the inhibition was -5.94% (inactive).
`COCCCN1C(=O)CC(CC(=O)N2CCN(C)C(c3ccccc3)C2)(c2ccccc2OC)C1=O` (stereo unspecified) was tested, and the inhibition was 9.56% (inactive).
`CSc1ccc(C2C3=C(CCCC3=O)OC(=N)C2C#N)cc1` (stereo unspecified) was tested, and the inhibition was 3.66% (inactive).
In the case of `Cc1c(/C=N/NC(=O)CSc2nc3ccccc3s2)c2ccccc2n1C`, the inhibition was 5.36% (inactive).
`COCCCNC(=O)c1ccc2c(c1N)C(=O)c1ccccc1C2=O` was tested, and the inhibition was 5.03% (inactive).
With `CCOC(=O)C1=c2s/c(=C/c3ccc(Cl)cc3)c(=O)n2C(=N)C(C(=O)OC)C1c1ccc(Cl)cc1` (stereo unspecified) the inhibition was -2.16% (inactive).
`O=C(NC1CCCN(CCc2ccccc2)C1)c1cccc(N2CCOCC2)c1` (stereo unspecified) was tested, and the inhibition was 5.73% (inactive).
With `Nc1ccc([N+](=O)[O-])cc1OCc1ccccc1` the inhibition was 6.18% (inactive).
With `CN(C)/C=C/c1c(C#N)c(=O)oc2ccccc12` the inhibition was 9.69% (inactive).
In the case of `O=C(c1ccc2c(c1)C1C=CCC1C(c1ccccc1)N2)N1CCOCC1` (stereo unspecified), the inhibition was -11.2% (inactive).
With `CCc1ccc(-c2cc(C(F)(F)F)n3nc(C(=O)N(C)Cc4cnn(C)c4C)cc3n2)s1` the inhibition was -10.3% (inactive).
In the case of `CC1=Nc2nnnn2C(c2ccc(Br)cc2)C1C(=O)Nc1ccccc1` (stereo unspecified), the inhibition was 0.6% (inactive).
For `COCCN(CC1CCN(Cc2ccccc2F)CC1)C(=O)CCCN1CCCCC1=O`, the inhibition was 14.5% (inactive).
For `Cc1nc2c(sc3nc4ccccc4nc32)c(=O)[nH]1`, the inhibition was -2.71% (inactive).
In the case of `CCCCCCCCCCCCOc1c(OC)cc(C(=O)O)cc1OC`, the inhibition was 26.5% (active).
For `Nc1nc2cccnc2cc1Br`, the inhibition was 1.54% (inactive).
`COc1cccc(-c2nn3c(-c4cccc(C(F)(F)F)c4)nnc3s2)c1` was tested, and the inhibition was -4.15% (inactive).
`C=CCC(=O)N1CCC(C2CCN(Cc3cccnc3)CC2)C1` (stereo unspecified) was tested, and the inhibition was 0.333% (inactive).
With `O=C(c1ccco1)N(Cc1cccs1)c1ccc(O)cc1` the inhibition was -0.924% (inactive).
`N#CC1=C2c3ccccc3CCC2C(c2ccco2)=NC1=O` (stereo unspecified) was tested, and the inhibition was 42% (active).
`NC(=O)c1ccccc1NC(=O)c1ccc(CN2CCCCC2)cc1` was tested, and the inhibition was 4.02% (inactive).
In the case of `CCn1cc(/C=C2\SC(=O)N(CC(=O)Nc3cccc(C)c3)C2=O)c2ccccc21`, the inhibition was 0.178% (inactive).
`CCOC(=O)CNc1nc2ccccc2n2c(C)nnc12` was tested, and the inhibition was -3.19% (inactive).
For `COc1cc(/C=C2\C(=N)N3N=C(Cc4cccs4)SC3=NC2=O)cc(OC)c1OC`, the inhibition was 6.55% (inactive).
In the case of `CN1CCC(N2CCCC2C(=O)Nc2ccc(-c3cccc(F)c3)cc2)CC1` (stereo unspecified), the inhibition was -3.33% (inactive).
With `Nc1c(S(=O)(=O)O)cc(Nc2ccc(-c3ccc(Nc4cc(S(=O)(=O)O)c(N)c5c4C(=O)c4ccccc4C5=O)cc3)cc2)c2c1C(=O)c1ccccc1C2=O` the inhibition was 94.8% (active).
`Brc1ccc(C#Cc2cccs2)cc1` was tested, and the inhibition was -4.29% (inactive).
With `O=C(NC(=S)N1CCCC1)c1ccc(Br)o1` the inhibition was 4.57% (inactive).
With `CCOc1cccc(CC(=O)N2CCc3c([nH]c4ccccc34)C2c2ccc(F)cc2)c1OCC` (stereo unspecified) the inhibition was 1.07% (inactive).
For `Cn1c(=O)c2c(nc(SCC(=O)Nc3ccc(OC(F)(F)F)cc3)n2Cc2cccc(Cl)c2)n(C)c1=O`, the inhibition was 10% (inactive).
In the case of `O=C(Nc1ccccc1O)c1cccc(S(=O)(=O)Nc2ccc(F)cc2)c1`, the inhibition was 1.23% (inactive).
`CC(O)c1cn(C2CCN(c3nc4ccccc4s3)CC2)nn1` (stereo unspecified) was tested, and the inhibition was 4.88% (inactive).
In the case of `Cc1ccc(NC(=O)C(=O)NC(=O)c2n[nH]c3c2CCCC3)cc1`, the inhibition was 2.41% (inactive).
In the case of `Clc1ccc(-c2csc(NN=C3c4ccccc4-c4ccccc43)n2)cc1`, the inhibition was -3.38% (inactive).
`O=C(COc1ccccc1Cl)Nc1nncs1` was tested, and the inhibition was 2.7% (inactive).
In the case of `Cc1cccc(C(=O)Nc2ccc(C)cc2C)c1`, the inhibition was -1.04% (inactive).
In the case of `CN1CCC2(CC1)CC(=O)NC2=O`, the inhibition was -1.86% (inactive).
With `COc1ccc(N2C(S)=C(C#N)C(=O)NC2c2ccc(-c3ccccc3Cl)o2)cc1` (stereo unspecified) the inhibition was 24.9% (inactive).
`COC(=O)c1ccccc1NC(=O)CCCC(=O)OCC(=O)c1ccc(Br)cc1` was tested, and the inhibition was 1.86% (inactive).
In the case of `O=C(O)c1cccc(N2N=C(c3ccc4c5c(cccc35)C(=O)N(c3ccccc3)C4=O)CC2c2ccccc2)c1` (stereo unspecified), the inhibition was 44.6% (active).
For `COc1cccc(OC)c1C(=O)Oc1ccc(Br)cc1Br`, the inhibition was 3.84% (inactive).
For `O=c1cc(Cl)c2ccccc2o1`, the inhibition was -4.6% (inactive).
For `CC(C)(C)NS(=O)(=O)Cc1ccc(Cl)cc1Cl`, the inhibition was 7.68% (inactive).
`O=C(Nc1ccc(S(=O)(=O)O)c2cc(S(=O)(=O)O)cc(O)c12)c1ccccc1` was tested, and the inhibition was 63.3% (active).
With `CCN1C(=O)C(=Cc2ccc(-c3ccccc3)o2)C(=O)N(CC)C1=S` the inhibition was -2.58% (inactive).
For `CCC(C1=NN2C(=N)/C(=C\c3ccc(OC(=O)c4ccco4)cc3)C(=O)N=C2S1)c1ccccc1` (stereo unspecified), the inhibition was -6.1% (inactive).
For `O=C(NCN1CCN(CNC(=O)c2cccnc2)CC1)c1cccnc1`, the inhibition was -0.31% (inactive).
In the case of `N#CC1C(=N)OC2=C(CCC/C2=C/c2ccoc2)C1c1ccoc1` (stereo unspecified), the inhibition was 50.6% (active).
In the case of `Cc1ccccc1OC(C)C(=O)Nc1nccs1` (stereo unspecified), the inhibition was 0.702% (inactive).
With `CCc1nccn1CCC(=O)NCc1nc(-c2ccc(NC(=O)c3ccc(COC)o3)cc2)oc1C` the inhibition was -7.82% (inactive).
`O=C(CSc1nc2scc(-c3ccccc3)c2c(=O)n1-c1ccccc1)c1ccccc1F` was tested, and the inhibition was 8.07% (inactive).
With `CC(=O)N1N=C(c2ccc(Cl)cc2Cl)CC1c1ccccc1` (stereo unspecified) the inhibition was -1.24% (inactive).
For `CCOc1cc(Br)c(Br)c(C=Nc2cccc(NC(=O)c3ccc(Cl)cc3Cl)c2)c1O`, the inhibition was 13.5% (inactive).
For `CCN(CC)C(=O)CSc1nc2sc3c(c2c(=O)n1C)CCC3`, the inhibition was 1.01% (inactive).
For `COC(=O)COc1ccc(/C=N/NC(=O)c2ccc(N(Cc3ccccc3Cl)S(C)(=O)=O)cc2)cc1`, the inhibition was -4.5% (inactive).
For `Cc1scc(Cc2csc(C)c2C)c1C`, the inhibition was -4.02% (inactive).
With `Cc1ccc2nc(CNC(=O)Cn3nnnc3CN3CCC(C)CC3)cn2c1` the inhibition was -3.66% (inactive).
`COc1ccc(-c2cc(-c3ccc(C)cc3)nc3sc(C(=O)Nc4ccc(C)cc4C)c(N)c23)cc1OC` was tested, and the inhibition was 7.9% (inactive).
In the case of `CC1(C)CC(=O)C(=Cc2c[nH]c3ccccc23)C(=O)C1`, the inhibition was -0.144% (inactive).
With `COc1cc(OC)c(OC)cc1CN1CC[C@@H](N2CCC(O)CC2)[C@H](O)C1` the inhibition was 13% (inactive).
In the case of `CCOC(=O)C1=C(C)N=c2s/c(=C\c3cccnc3)c(=O)n2C1c1ccc(OC)c(Br)c1` (stereo unspecified), the inhibition was -5.43% (inactive).
In the case of `N#Cc1c(-c2ccccc2)c(-c2ccccc2)n[nH]c1=O`, the inhibition was 49.7% (active).
`COC(=O)c1ccc2c(c1)C1C=CCC1C(c1cccc([N+](=O)[O-])c1)N2` (stereo unspecified) was tested, and the inhibition was 5.03% (inactive).
In the case of `Cc1ccccc1Cn1cc(C(=O)N2CCN(C3CCCC3)CC2)nn1`, the inhibition was 14.7% (inactive).
